# Assay outcomes (PubChem BioAssay)
# 15-hLO inh: qHTS Assay for Inhibitors of 15-hLO (15-human lipoxygenase); AID 887, 2007; Polyunsaturated fatty acid lipoxygenase ALOX15 (Homo sapiens), P16050; Potency, µM (doses to about 57.1 µM), for inactives: at the highest dose activity change, negative = inhibition, usual class: inhibitors; actives 1.4% (n = 74,000); purified 15hLO-1, xylenol orange hydroperoxide absorbance; note: potency is the fitted concentration of half-maximal effect; % is set by controls: 0 for no effect and ±100 for the full control effect; nearly all actives have a fitted effect of over 55% in size
# Target sequence (P16050 whole entry, looked up): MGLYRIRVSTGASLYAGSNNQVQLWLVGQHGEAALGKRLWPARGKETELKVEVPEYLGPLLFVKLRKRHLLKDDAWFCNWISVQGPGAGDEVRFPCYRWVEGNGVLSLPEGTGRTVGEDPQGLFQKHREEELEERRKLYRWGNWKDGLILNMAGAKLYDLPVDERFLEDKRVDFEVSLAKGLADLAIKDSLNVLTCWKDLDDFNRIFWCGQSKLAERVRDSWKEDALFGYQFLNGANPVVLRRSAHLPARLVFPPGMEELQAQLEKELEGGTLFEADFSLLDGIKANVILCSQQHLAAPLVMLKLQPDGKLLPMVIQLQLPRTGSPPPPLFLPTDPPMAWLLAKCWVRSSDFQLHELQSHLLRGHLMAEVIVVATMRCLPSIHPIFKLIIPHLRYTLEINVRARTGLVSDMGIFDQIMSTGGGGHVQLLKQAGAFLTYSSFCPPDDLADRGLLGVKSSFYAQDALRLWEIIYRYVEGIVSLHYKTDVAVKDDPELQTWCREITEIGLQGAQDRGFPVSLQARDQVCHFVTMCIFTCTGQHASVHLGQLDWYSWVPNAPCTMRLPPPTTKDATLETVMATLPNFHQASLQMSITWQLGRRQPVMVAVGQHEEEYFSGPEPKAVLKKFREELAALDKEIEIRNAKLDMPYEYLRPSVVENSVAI
#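 Purified human 15hLO-1 (40 nM) in 25 mM Hepes pH 7.5, 0.01% Triton X-100, preincubated 15 min RT with compound, then 50 uM arachidonic acid for 6 min. Hydroperoxide read by ferrous/xylenol orange, 30 min; 573/405 nm absorbance ratio gave progress.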
# HBB splicing: qHTS Assay for Modulators of Hemoglobin Beta Chain Splicing; HBB splicing reporter cell assay, activation; EGFP reporter with mutant IVS2-654 intron; response scale: normalised to 500 nM splice-correcting PNA; Potency, µM (highest dose often 46.1 µM), without a hit: at the highest dose activation, usual class: activators; actives 0.06% (n = 65,000); note: potency is the fitted concentration of half-maximal effect; 0% is about no effect
#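 Compounds were applied for 2 days to HeLa EGFP-654 cells, 500/well in Optimem with 2% FCS. The reporter's EGFP is disrupted by mis-splicing of beta-globin intron IVS2-654. Readout: summed well GFP fluorescence from 488 nm laser scanning; reference was 500 nM antisense […] 654 PNA.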
# Tau fil binding: qHTS Assay for Tau Filament Binding | Microtubule-associated protein tau (Homo sapiens), P10636 | recombinant tau filaments, thioflavin S fluorescence, 15 h; filaments grown with octadecylsulfate alongside compound | Potency, µM (series often up to 57.1 µM), for the others: top-dose activity change, negative = inhibition | actives 2% (n = 71,000) | AID 596, 2007;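 note: potency is the fitted concentration of half-maximal effect; % is set by controls: 0 for no effect and ±100 for the full control effect; actives lower thioflavin S fluorescence by blocking filaments or displacing dye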
#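 Thioflavine S fluorescence (ex 450, em 510 nm) reports filaments formed from 1 uM human tau plus 30 uM ODS over 15 h at 37 C (10 mM HEPES pH 7.4, 100 mM NaCl, 5 mM DTT); compounds displacing dye or blocking filaments lower signal.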
# Ub-GFP proteasome: Ubiquitin-GFP Assay; AID 526, 2006; Ubiquitin-GFP reporter cells, proteasome inhibition, GFP fluorescence; response scale: untreated = 0%, 10 µM MG-132 = 100%; 67,000 tested, under 10 active; Potency, µM (highest dose often 45.9 µM), for the others: at the highest dose activation (GFP accumulation), actives largely listed as activators; active = well fitted activation curve with a large enough effect, not every such curve was filed as active; inconclusive = small, poorly fitted or top-dose-only effect, or another doubt; inactive = no such curve, though single readings can be large or run the other way; note: potency is the fitted concentration of half-maximal effect
#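 Reporter cells (U2OS, ubiquitin-G76V-GFP fusion) are plated overnight, then treated 4 hr at 37 °C with compound titrations from 46 uM down to 2.9 nM. Activity is scaled against untreated cells and 10 uM MG-132.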
# 15-hLO-2 inh: qHTS Assay for Inhibitors of 15-hLO-2 (15-human lipoxygenase 2); actives 0.56% (n = 110,000); Polyunsaturated fatty acid lipoxygenase ALOX15B (Homo sapiens), O15296; purified 15hLO-2, xylenol orange hydroperoxide absorbance; Potency, µM (highest dose often 57.1 µM), without a hit: at the top dose activity change, negative = inhibition, usual class: inhibitors; AID 881, 2007; note: potency is the fitted concentration of half-maximal effect; % is set by controls: 0 for no effect and ±100 for the full control effect; nearly all actives have a fitted effect of over 60% in size
#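 Enzyme 50 nM, AA 45 uM, 25 mM Hepes pH 7.5 + 0.01% Triton X-100; cpd preinc 15 min RT, rxn 90 min RT; stop/detect with 200 uM XO + 300 uM Fe(II) in 50 mM H2SO4, 30 min; A573/A405.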
# Epigenetic mod: qHTS Assay for Epigenetic Modulators; mouse C127i GFP locus derepression, cytometry, 30 h; Potency, µM (highest dose often 46.1 µM), for inactives: at the highest dose GFP derepression (activation); actives 0.09% (n = 68,000); AID 597, 2007; note: % of control where 0% means no effect
#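 Locus derepression in mouse mammary C127i cells whose integrated CMV-GFP reporter is normally silent; GFP expression after 30 h compound treatment was quantified by counting fluorescent cells.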
# * marks the source's active call; other numbers are inactive results; i = inactive; ? = inconclusive; . = no result shown; [ ] = another dose, or the depositor's remark. Sampled rows, rich in hits. Any-hit rate of the full collection: about 2.3%. Unless noted, calls come from the whole dose curve; as a rule, active = well fitted curve in the direction sought with a large enough effect; inconclusive = small, poorly fitted or top-dose-only effect, or another doubt; inactive = no such curve, though single readings can be large; an effect the other way counts as inactive or inconclusive.
SMILES,15-hLO inh,HBB splicing,Tau fil binding,Ub-GFP proteasome,15-hLO-2 inh,Epigenetic mod
COc1ccc(C(=O)N2CCC[C@@]3(CCN(Cc4ccc(C#N)cc4)C3)C2)cc1,-0.8%,1.8%,11.3%,0.3%,7.6%,-2.3%[9.22 µM]
O=C1c2ccccc2C(Nc2ccc3c(c2)OCO3)N1Cc1ccc2c(c1)OCO2 (centres undefined),-29.6%,-0.6%,10µM*,-2.9%,.,.
C[C@H]1CN(CCO)CCN1c1ccccc1,-8.1%[11.4 µM],-0.5%[9.22 µM],7.5%[11.4 µM],7.7%[9.17 µM],-0.2%[11.4 µM],0.0%[9.22 µM]
Nc1cc(CN2C(=O)c3ccccc3C2=O)cc(Cl)c1O,10µM*,2.6%,-12.6%,3.7%,?,-0.1%
CCOC(=O)C1=C(C)NC(=O)N[C@@H]1c1coc2cc(C)cc(C)c2c1=O,1.0%[11.4 µM],0.7%[9.22 µM],14.2%[11.4 µM],-1.2%[9.17 µM],-4.4%[11.4 µM],3.9%[9.22 µM]
O=C(O)[C@@H]1CCCN[C@H]1C(=O)O,5.2%,0.4%,-7.7%,-3.2%,-3.4%,-1.1%
O=C(COC(=O)c1cccc(Oc2ccccc2)c1)NCc1ccco1,.,.,.,.,4.8%,.
CNc1nc(-c2c[nH]c3ccccc23)cs1,.,.,.,.,-13.0%,.
COc1ccc(NC2c3ccccc3C(=O)N2Cc2ccco2)cc1OC (centres undefined),-14.0%,-1.0%,-17.8%,-6.0%,-17.3%,-3.4%
CC(C)Oc1ccc(C2c3c(oc4ccccc4c3=O)C(=O)N2CCCN2CCOCC2)cc1 (centres undefined),-8.5%,2.7%,15.8µM*,8.4%,10.5%,-2.6%
COc1cc(N=c2ssnc2Cl)cc(OC)c1OC,3.16µM*,-2.6%,9.6%,0.0%,25.1µM*,1.1%
O=C(O)c1ccc(Cl)c2c1C1C=CCC1C(c1ccccn1)N2 (centres undefined),15.8µM*,0.1%,i,-0.3%,6.8%,-2.3%
Cc1ccc2cccc(S(=O)(=O)Nc3ccc4c(c3)OCO4)c2n1,-20.1%,-2.6%,7.94µM*,3.0%,2.3%,11.4%
CC1(C)S[C@@H]2[C@H](C(=O)O)N=C(Cc3ccccc3)N2[C@H]1C(=O)O,63.4%[11.4 µM],0.7%[9.22 µM],6.3%[11.4 µM],3.1%[9.17 µM],32.6%[11.4 µM],0.0%[9.22 µM]
S=C1N[C@H](c2ccccc2)N[C@H](c2ccccc2)S1,-24.1%[11.4 µM],-0.1%[9.22 µM],5.8%[11.4 µM],-8.2%[9.17 µM],-28.5%[11.4 µM],13.3%[9.22 µM]
NC(=O)C[C@H](N)C(N)=O,0.0%[11.4 µM],3.4%[9.22 µM],3.8%[11.4 µM],8.7%[9.17 µM],2.3%[11.4 µM],-2.2%[9.22 µM]
CCOC(=O)c1c(NC(=O)CSc2nnc(-c3ccccc3)n2CC)sc(C(C)=O)c1C,-14.6%,0.6%[57.5 µM],21.3%,1.0%,-7.1%,-4.0%
CCC(c1nnc(SCC(=O)Nc2ccc(C(=O)Nc3ccccc3OC)cc2)o1)N(C)C (centres undefined),18.5%,-3.9%,20µM*,4.6%,-2.0%[11.4 µM],6.5%
CCN(CC)C(C)CN1c2ccccc2Sc2ccccc21 (centres undefined),25.1µM*,.,.,.,12.6µM*,.
O[C@@H](C1=C/C(=C\c2ccncc2)c2ccccc21)c1ccncc1,0.5%[11.4 µM],0.7%[9.22 µM],-5.8%[11.4 µM],-8.9%[9.17 µM],-1.9%[11.4 µM],10.3%[9.22 µM]
COc1cc(NC(=O)c2ccccc2)c(OC)cc1NC(C)=O,4.3%,-1.0%,-17.4%,5.0%,-3.4%,1.6%
